Screens from PubChem BioAssay.
An excerpt weighted towards active compounds, which were near 1.8% of everything screened.
LYPLA2 counter – LYPLA2 inhibitors, primary screen, counter-screen for PME1 inhibitor project, biochemical, fluorescence polarization, FP-Rh probe ABPP; Acyl-protein thioesterase 2 (Homo sapiens), O95372; recombinant LYPLA2; inhibition, % at 5.9 µM; 320,000 tested, 0.38% active;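 active = inhibition above the screen-wide mean plus 3 SD, limit set per campaign, cut at about 26% in these data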;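 note: 0% = LYPLA2 with DMSO and 100% = wells lacking LYPLA2 enzyme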
PAD4 FP inh – human PAD4 inhibitors, primary screen, biochemical, fluorescence polarization, 1536-well format | 330,000 tested, 0.41% active | AID 485272, 2010 | inhibition, % at 6.36 µM | recombinant PAD4, RCA probe fluorescence polarization;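 active = percent inhibition above a cutoff equal to the mean of all tested compounds plus 3 SD, cut at about 15% in these data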;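 note: 0% = PAD4 with RCA probe and DMSO and 100% = probe without PAD4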
PME-1 primary – PME-1 inhibitors via competitive probe labeling, primary screen, biochemical, fluorescence polarization, FP-Rh probe, HTS | 320,000 tested, 0.53% active | recombinant PME-1 | inhibition, % at 5.9 µM | Protein phosphatase methylesterase 1 (Homo sapiens), Q9Y570 | AID 2130, 2009;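 active = inhibition above the campaign mean of all compounds plus 3 SD, cut at about 26% in these data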;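 note: competitive labeling of PME-1 active site by serine hydrolase directed probe; 0% = PME-1 with DMSO and 100% = wells lacking PME-1 enzyme; inhibitors block probe labeling so polarization falls and inhibition rises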
Target sequence (Q9Y570 whole entry, looked up): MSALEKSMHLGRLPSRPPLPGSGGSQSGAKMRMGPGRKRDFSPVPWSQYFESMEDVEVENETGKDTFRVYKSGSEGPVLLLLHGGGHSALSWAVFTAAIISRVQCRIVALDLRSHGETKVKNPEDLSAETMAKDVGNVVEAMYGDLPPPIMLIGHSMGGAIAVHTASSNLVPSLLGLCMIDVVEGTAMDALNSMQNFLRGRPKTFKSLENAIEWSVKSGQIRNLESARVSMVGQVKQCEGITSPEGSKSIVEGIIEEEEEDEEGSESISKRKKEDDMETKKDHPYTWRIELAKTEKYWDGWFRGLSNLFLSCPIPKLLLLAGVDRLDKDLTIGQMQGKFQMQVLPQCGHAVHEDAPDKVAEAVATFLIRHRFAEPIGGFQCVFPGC
LYPLA1 inh – LYPLA1 inhibitors, primary screen, counter-screen for PME1 inhibitor project, biochemical, fluorescence polarization, FP-Rh probe ABPP; Acyl-protein thioesterase 1 (Homo sapiens), O75608; recombinant LYPLA1; inhibition, % at 5.9 µM; 320,000 tested, 0.16% active;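 active = inhibition above the mean of all tested compounds plus 3 SD, set per campaign, cut at about 14% in these data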;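 note: inhibitors block serine hydrolase probe labeling of LYPLA1 so polarization falls; 0% = enzyme with DMSO and 100% = wells lacking LYPLA1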
Target sequence (O75608 whole entry, looked up): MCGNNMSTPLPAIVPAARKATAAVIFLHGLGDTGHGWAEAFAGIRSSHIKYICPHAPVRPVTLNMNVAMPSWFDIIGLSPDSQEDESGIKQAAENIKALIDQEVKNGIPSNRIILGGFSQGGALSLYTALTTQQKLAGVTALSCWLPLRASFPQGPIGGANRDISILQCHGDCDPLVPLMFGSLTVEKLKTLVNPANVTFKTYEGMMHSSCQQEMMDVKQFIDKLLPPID
GSTO1 inh – inhibitors of recombinant GSTO1, primary screen, counter-screen for RBBP9 inhibitor project, biochemical, fluorescence polarization; Glutathione S-transferase omega-1 (Homo sapiens), P78417; activity-based probe fluorescence polarization; inhibition, % at 5.96 µM; 300,000 tested, 1.1% active; AID 1974, 2009;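 active = inhibition above the campaign mean inhibition plus 3 SD, cut at about 35% in these data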;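 note: 0% = GSTO1-1 with DMSO and 100% = wells lacking GSTO1-1 enzyme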
Fam108B inh – mouse Fam108B serine hydrolase inhibitors, primary screen, counter-screen for RBBP9 inhibitor project, biochemical, fluorescence polarization. recombinant Fam108B, FP-Rh probe fluorescence polarization. inhibition, % at 9.51 µM. 300,000 tested, 0.33% active;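 active = inhibition above the screen mean inhibition plus 3 SD, computed separately per campaign, cut at about 18% in these data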;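 note: inhibitors lower polarization as less probe binds the enzyme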
An asterisk follows results filed as active; nt = not tested or not shown.

SMILES | LYPLA2 counter | PAD4 FP inh | PME-1 primary | LYPLA1 inh | GSTO1 inh | Fam108B inh
Cc1cc(SCC(=O)N/N=C/c2ccc(O)c(O)c2O)c(C)cc1Br | -6.5 | 4.3 | 31.2* | -17.7 | 18.4 | 9.5
O=C(c1ccccn1)N1CCN(c2ccc(C(F)(F)F)cn2)CC1 | 3.0 | -2.5 | -2.5 | -0.2 | -3.9 | 3.5
CCOC(=O)C1CCCN(C(=O)CSc2nnnn2C)C1 (stereo unspecified) | nt | 2.6 | nt | nt | nt | nt
Cc1ccc2c(c1)sc[n+]2Cc1ccccc1 | -2.1 | 21.9* | 3.0 | 0.2 | 0.9 | 2.8
CCOC(=O)c1ccc2c(c1)C1C=CCC1C(C(=O)OCC)N2 (stereo unspecified) | -2.4 | -8.3 | 7.9 | -3.9 | 23.6 | 7.2
Cc1cc(C)c2c(N)c(C(=O)NN)sc2n1 | 4.8 | -8.6 | 31.6* | 12.4 | 12.0 | 6.1
COc1cc(/C=C2/CCc3ccccc3C2=O)cc(OC)c1OC | 30.1* | 0.1 | 9.1 | 4.5 | -3.4 | -3.3
O=C(Cc1ccc(S(=O)(=O)N2CCOCC2)s1)N1CCN(S(=O)(=O)c2ccc(Cl)cc2)CC1 | 0.2 | -3.8 | 3.2 | -1.6 | nt | nt
O=C(O)CCCNc1cc(N2CCC3(CC2)OCCO3)c2noc3c2c1C(=O)c1ccccc1-3 | -1.1 | 17.7* | -2.0 | 0.9 | 53.5* | 34.6*
CC1CCN(C(=O)COc2ccc3ccccc3c2Br)CC1 | 9.2 | -2.2 | 1.4 | 8.6 | -0.7 | -1.7
O=C1c2cccc3cccc(c23)C(=O)C1(O)O | -7.3 | 2.7 | 2.0 | -2.6 | 62.8* | 2.2
N#Cc1ccsc1NC(=O)CN1C(=O)NC2(CCCCC2)C1=O | -15.7 | -10.8 | -9.5 | -11.4 | 18.1 | -1.2
CCCc1cc(=O)[nH]c2nnc(SCC(=O)NCc3ccc4c(c3)OCO4)n12 | 0.9 | 0.9 | -1.8 | -3.2 | 7.3 | 5.7
CSc1ccc(-c2sc(Nc3cccc4ccccc34)n[n+]2-c2ccccc2)cc1 | -10.6 | -9.4 | 3.2 | -4.6 | 37.0* | 1.9
CCCCOc1ccc(C(=O)NCC(=O)NCC(c2ccc(OC)cc2)N2CCCC2)cc1 (stereo unspecified) | 3.3 | -0.5 | 1.3 | 0.7 | 0.1 | -1.3
O=C(CCS(=O)(=O)c1ccc(Cl)cc1)NCCN1C(=O)S/C(=C\c2ccccc2F)C1=O | 0.8 | 4.3 | -7.1 | -6.0 | 1.8 | -1.0
CN(Cc1cccs1)C(=O)CNC(=O)c1ccco1 | 9.7 | -3.1 | -1.6 | 1.7 | -1.8 | -4.8
Cc1nc2ccc(NC(=O)CSc3nnc(C)s3)cc2[nH]1 | -0.4 | -2.0 | 0.1 | 0.8 | 6.3 | 3.4
O=C(COC(=O)Cc1ccc(Cl)cc1)Nc1ccccc1-c1ccccc1 | 4.0 | 1.6 | 2.2 | -2.8 | 36.4* | 0.3
CCOC(=O)C1=C(C)NC(C)=C(C(=O)OCC)C1C(=O)OCC(=O)N(C)Cc1ccccc1 | nt | 2.4 | nt | nt | nt | nt
COc1ccc(/C=N/NC(=O)c2ccc(CN3C(=O)c4cccc5cccc3c45)cc2)cc1O | -2.8 | -2.3 | -2.0 | -25.5 | 6.0 | 8.9
Cn1cc(C(=O)N/N=C/c2c(O)ccc3ccccc23)ccc1=O | 3.5 | 4.6 | 12.6 | -2.3 | 38.7* | 15.9
Nc1ccc(S(=O)(=O)c2cccc(N)c2)cc1 | -1.1 | -0.1 | -3.4 | -2.8 | 7.1 | -0.8
Nc1nn(-c2ccccc2)c(N)c1N=Nc1ccccc1F | -1.6 | -1.3 | 6.9 | 1.4 | -2.1 | 4.2
Oc1ccc(/C=N/Nc2ccnc3cc(Cl)ccc23)c(O)c1 | 3.3 | -4.5 | 26.9* | -1.7 | 9.4 | 3.5
SMILES | LYPLA2 counter | PAD4 FP inh | PME-1 primary | LYPLA1 inh | GSTO1 inh | Fam108B inh
CC(C)c1ccc(CNc2ncccn2)cc1 | 1.4 | -6.0 | -3.1 | -0.2 | 2.6 | 6.6
O=C(Nc1ccc(Br)c2ccccc12)c1ccc2ccccc2c1O | 8.6 | -0.4 | 26.0 | -5.5 | -4.2 | 38.5*
Cc1ccc(C(=O)CSc2nnc(CNc3nc(-c4ccccc4)cs3)n2C)cc1 | 8.6 | 2.4 | -0.3 | 1.1 | 36.9* | 2.6
CC1OC2(C)OC(=N)C1(C#N)C(C#N)(C#N)C2c1ccccc1 (stereo unspecified) | 15.1 | 25.1* | 15.8 | 11.2 | 9.7 | 14.5
CC1CCCN(C(=O)COC(=O)Cn2cnc3ccccc32)C1 (stereo unspecified) | nt | -1.2 | nt | nt | nt | nt
COc1ccc(NC(=O)CN(C)C(=O)c2cc(-c3ccco3)nc3ccccc23)cc1 | 6.2 | -7.4 | -5.9 | -2.8 | 37.0* | 3.0
O=C(Cn1cc([N+](=O)[O-])ccc1=O)NC1CCCCC1 | 6.9 | -0.3 | 4.2 | -0.5 | nt | nt
CC1(C)CC(=O)C2=C(C1)N(CCN1CCOCC1)C1=C(C(=O)CC(C)(C)C1)C2c1cccc(F)c1 | -1.6 | 3.0 | 28.1* | 1.7 | 4.4 | -1.4
Cn1c2ccccc2c2cc(/C=N/NC(=O)c3ccc(N)cc3)ccc21 | -2.9 | -0.2 | 40.4* | -0.8 | -9.8 | 16.6
CCn1cc(C(=O)NCCCN2CCCC(C)C2)c(=O)c2cc(S(=O)(=O)N(C)C3CCCCC3)ccc21 (stereo unspecified) | -3.9 | -1.9 | 52.2* | -2.1 | -1.8 | -6.8
COc1cccc(NC2=C(NCCO)C(=O)c3ccccc3C2=O)c1 | 15.0 | -5.9 | 5.5 | 5.8 | 12.0 | 1.2
COc1cc2c(cc1OC)-c1cc3ccc4c(c3c[n+]1CC2)OCO4 | 5.0 | -18.7 | 5.3 | 0.4 | 41.7* | 3.1
CC(OC(=O)c1cccc(S(=O)(=O)N2CCOCC2)c1)C(=O)NC1CCCCC1C (stereo unspecified) | -3.6 | -1.7 | 9.9 | -2.0 | nt | nt
Cc1ccccc1NC(=S)N=Nc1c(O)n(C)c2ccc(S(=O)(=O)N3CCOCC3)cc12 | 5.9 | -5.6 | 5.6 | -2.2 | 36.3* | 11.5
Brc1ccc(C=Nc2ccc(Nc3ccccc3)cc2)s1 | 3.8 | 24.3* | -1.4 | 0.6 | 37.1* | 3.2
O=C(CN1C(=O)NC2(CCOc3ccccc32)C1=O)NCCc1ccc(F)cc1 (stereo unspecified) | nt | -6.2 | nt | nt | nt | nt
Oc1ccc(Br)cc1-c1nc2cnccn2c1NC1CCCC1 | -3.0 | -2.9 | 26.2* | -0.3 | 3.2 | 9.6
Cc1cccc(NS(=O)(=O)c2ccc(C(=O)NCC(c3ccco3)N3CCCCC3)cc2)c1C (stereo unspecified) | 3.5 | -7.5 | 18.6 | 0.8 | -2.1 | -0.6
CCn1c(C)c(/C=N/Nc2nc3ccccc3s2)c2ccccc21 | -12.7 | -3.5 | 35.3* | -16.4 | 2.4 | 5.5
